# In PubChem BioAssay:
# Calls of active or inactive are those of the source.
# Columns and labels:
# [1] = E. coli DRC41 culture turbidity changes, primary screen, E. coli filamentation inducer project, strain DRC41, OD650, 48 h (AID 1152);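 also: E. coli MC1000 strain DRC41 lacking acrAB efflux pump and sulA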; conditions: E. coli DRC41 (acrAB sulA), higher = more signal, called active from +8 up or from −8 down
# [2] = small-molecule binders of probe aLefty1, primary screen, biochemical, small-molecule microarray, 635/667 nm fluorescence (AID 1153); conditions: higher = more signal;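 also: score merges spot fluorescence with signal-to-noise ratio from the scanned slide images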
# [3] = PSAC antagonists in infected red cells, primary screen, cell-based, P. falciparum Indochina, OD700, 1 h (AID 1154); conditions: P. falciparum Indochina infected RBC osmotic lysis, higher = more signal, called active from +8 up or from −8 down
# [4] = PSAC antagonists in infected red cells, primary screen, cell-based, P. falciparum Indochina, OD700, 2 h (AID 1155);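 also: lysis reports solute entry through the parasite surface anion channel PSAC; channel blockers reduce lysis of infected cells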; conditions: P. falciparum Indochina infected erythrocytes, osmotic lysis OD700; higher = more signal, called active from +8 up or from −8 down
# [5] = osmotic lysis modulators in infected erythrocytes, primary screen, PSAC antagonist project, cell-based, P. falciparum Indochina, OD700, 3 h (AID 1156); conditions: higher = more signal, called active from +8 up or from −8 down
# [6] = PSAC antagonists in infected red cells, primary screen, cell-based, P. falciparum Indochina, OD700, 18 h (AID 1157); conditions: P. falciparum Indochina infected erythrocytes, osmotic lysis OD700, 18 h; higher = more signal, called active from +8 up or from −8 down
# [7] = modulators of S6 phosphorylation in cells, primary screen, cell-based, A549, cytoblot, luminescence, serum-stimulated (AID 1158); conditions: A549 phospho-S6 cytoblot, 5 h, higher = more signal;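 also: serum-stimulated A549 lung adenocarcinoma cells; signal is phosphorylated S6 detected by cytoblot immunostaining with HRP secondary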
# [8] = biological target: NADPH oxidase 2 (Homo sapiens) (UniProt P04839); assay: NOX2-dependent H2O2 signal modulators, primary screen, NOX inhibitor project, cell-based, HEK293-NOX2, PMA-stimulated, Amplex Red fluorescence (AID 1159); conditions: 45 min, higher = more signal, called active from +8 up or from −8 down; also: test concentration not given here
# Chain of NADPH oxidase 2 (Homo sapiens) (P04839 whole entry, looked up): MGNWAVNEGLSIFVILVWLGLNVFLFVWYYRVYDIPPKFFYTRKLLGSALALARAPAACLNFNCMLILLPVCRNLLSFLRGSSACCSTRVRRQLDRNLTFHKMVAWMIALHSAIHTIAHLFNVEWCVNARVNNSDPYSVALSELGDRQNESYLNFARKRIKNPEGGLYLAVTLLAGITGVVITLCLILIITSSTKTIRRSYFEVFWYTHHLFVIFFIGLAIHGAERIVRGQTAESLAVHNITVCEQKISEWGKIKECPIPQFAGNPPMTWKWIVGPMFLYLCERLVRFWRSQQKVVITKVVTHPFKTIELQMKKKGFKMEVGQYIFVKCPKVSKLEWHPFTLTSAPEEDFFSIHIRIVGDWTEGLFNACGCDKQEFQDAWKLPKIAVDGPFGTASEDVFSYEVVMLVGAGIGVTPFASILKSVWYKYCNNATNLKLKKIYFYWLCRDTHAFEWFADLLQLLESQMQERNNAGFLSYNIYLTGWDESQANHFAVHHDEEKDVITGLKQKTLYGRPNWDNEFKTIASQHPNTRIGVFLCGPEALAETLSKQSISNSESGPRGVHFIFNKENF
# [9] = biological target: NADPH oxidase 4 (Homo sapiens) (UniProt Q9NPH5); assay: NOX4-dependent H2O2 signal modulators, primary screen, NOX inhibitor project, cell-based, HEK293-NOX4, tetracycline-induced, Amplex Red fluorescence (AID 1160); conditions: 45 min, higher = more signal, called active from +8 up or from −8 down
# Chain of NADPH oxidase 4 (Homo sapiens) (Q9NPH5 whole entry, looked up): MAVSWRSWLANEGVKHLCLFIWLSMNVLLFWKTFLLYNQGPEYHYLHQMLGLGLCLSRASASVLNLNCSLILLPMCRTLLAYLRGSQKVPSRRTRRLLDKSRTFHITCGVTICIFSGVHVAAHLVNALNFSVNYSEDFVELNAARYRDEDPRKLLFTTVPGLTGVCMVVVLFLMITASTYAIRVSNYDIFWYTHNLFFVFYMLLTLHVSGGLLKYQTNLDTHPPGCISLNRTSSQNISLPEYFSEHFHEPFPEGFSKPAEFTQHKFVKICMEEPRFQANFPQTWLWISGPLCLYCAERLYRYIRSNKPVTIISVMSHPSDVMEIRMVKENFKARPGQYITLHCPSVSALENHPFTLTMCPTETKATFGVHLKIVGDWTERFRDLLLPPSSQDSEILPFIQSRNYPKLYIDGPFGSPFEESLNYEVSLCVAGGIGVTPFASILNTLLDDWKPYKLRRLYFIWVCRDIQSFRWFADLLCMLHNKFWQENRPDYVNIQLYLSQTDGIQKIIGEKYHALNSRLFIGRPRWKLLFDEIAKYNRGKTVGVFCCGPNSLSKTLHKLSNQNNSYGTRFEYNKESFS
# [10] = biological target: NADPH oxidase 5 (Homo sapiens) (UniProt Q96PH1); assay: NOX5-dependent H2O2 signal modulators, primary screen, NOX inhibitor project, cell-based, HEK293-NOX5, Amplex Red fluorescence (AID 1161); conditions: HEK293-NOX5, ionomycin, 45 min, higher = more signal
# Chain of NADPH oxidase 5 (Homo sapiens) (Q96PH1 whole entry, looked up): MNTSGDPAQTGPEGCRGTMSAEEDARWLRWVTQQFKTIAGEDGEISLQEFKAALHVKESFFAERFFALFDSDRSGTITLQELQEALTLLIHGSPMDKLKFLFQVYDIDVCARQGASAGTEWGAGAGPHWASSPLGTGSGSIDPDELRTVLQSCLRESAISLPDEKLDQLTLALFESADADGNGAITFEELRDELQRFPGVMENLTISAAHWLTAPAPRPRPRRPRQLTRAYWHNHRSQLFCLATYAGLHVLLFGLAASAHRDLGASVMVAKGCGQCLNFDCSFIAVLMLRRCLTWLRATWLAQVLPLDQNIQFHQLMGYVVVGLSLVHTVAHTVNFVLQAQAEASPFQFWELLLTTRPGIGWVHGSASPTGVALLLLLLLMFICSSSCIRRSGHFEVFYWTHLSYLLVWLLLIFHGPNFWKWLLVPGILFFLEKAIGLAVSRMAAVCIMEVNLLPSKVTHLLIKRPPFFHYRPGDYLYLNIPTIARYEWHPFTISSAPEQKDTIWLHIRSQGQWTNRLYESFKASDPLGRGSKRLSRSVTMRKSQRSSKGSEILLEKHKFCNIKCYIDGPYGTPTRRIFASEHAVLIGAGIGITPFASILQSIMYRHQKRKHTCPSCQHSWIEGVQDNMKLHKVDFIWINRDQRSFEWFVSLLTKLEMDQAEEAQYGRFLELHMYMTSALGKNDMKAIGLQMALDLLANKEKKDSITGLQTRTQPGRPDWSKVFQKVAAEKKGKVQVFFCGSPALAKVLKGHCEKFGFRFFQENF
Structure (SMILES),z-score [1],composite z-score [2],z-score [3],z-score [4],z-score [5],z-score [6],z-score [7],z-score [8],z-score [9],z-score [10]
CC(C)(C)OC(=O)CC[C@]1(C(=O)NCC(O)CO)N=C(c2ccc(OCCCO)cc2)O[C@H]1c1ccccc1 (stereo not given in full),1.79 (inactive),0.125,19.9 (active),1.43 (inactive),2.61 (inactive),-1.32 (inactive),2.01,0.246 (inactive),0.678 (inactive),0.199
CC=CC(O)C1C=CC2C(=O)N(c3ccccc3)C(=O)C2N1Nc1ccccc1F (stereo not given),-0.857 (inactive),0.762,4.36 (inactive),1.24 (inactive),0.164 (inactive),0.512 (inactive),-0.819,-1.11 (inactive),-2.88 (inactive),-2
Cc1ccccc1C(O)C1C=CC2C(=O)N(C)C(=O)C2N1N(c1ccccc1)c1ccccc1 (stereo not given),-0.402 (inactive),0.998,3.21 (inactive),1.71 (inactive),0.625 (inactive),1.25 (inactive),-0.877,0.888 (inactive),0.0569 (inactive),-0.125
C=CCOC(=O)[C@H]1[C@@H]2C(=O)O[C@@H](c3ccccc3)[C@@H](c3ccccc3)N2[C@@H](c2ccc(OCCOC(=O)[C@@H]3C[C@@H]4C(=O)N[C@@H](CCCCNC(C)=O)C(=O)N4[C@@H]3c3ccc(O)cc3)cc2)[C@]12C(=O)Nc1ccc(I)cc12,-0.465 (inactive),0.471,1.33 (inactive),1.52 (inactive),3.07 (inactive),0.964 (inactive),-0.621,1.08 (inactive),0.351 (inactive),2.35
CC1CC/C=C\[C@H]2OC34C=CCN(c5ccc(Cl)cc5)C(=O)[C@H]3N(CCCCCO)C(=O)[C@]4(C)C2C(=O)O1 (stereo not given in full),-0.351 (inactive),-0.101,-0.585 (inactive),0.231 (inactive),-0.175 (inactive),0.0119 (inactive),-0.157,0.57 (inactive),-0.261 (inactive),1.05
CC(C)C[C@@H]1NC(=O)[C@@H]2C[C@H](C(=O)NCCCCCN)[C@H](c3ccc(O)cc3)N2C1=O,-0.899 (inactive),-0.463,0.932 (inactive),-0.0263 (inactive),-0.302 (inactive),0.0068 (inactive),-0.928,-0.125 (inactive),-1.36 (inactive),0.553
CCCC[C@@H]1C[C@H]1[C@@H](NC(=O)c1ccccc1)c1ccc(C(F)(F)F)cc1,-0.903 (inactive),0.361,-0.512 (inactive),0.0991 (inactive),0.162 (inactive),0.739 (inactive),-0.295,-0.3 (inactive),-0.742 (inactive),0.689
C=C(/C(=C/C[C@H](OC(=O)c1ccncc1)c1ccc(CO)o1)c1cc(C(=O)OC)ccc1OC)C(C)C,-0.23 (inactive),0.0187,3.3 (inactive),0.365 (inactive),1.25 (inactive),0.136 (inactive),-0.578,-1.06 (inactive),-0.154 (inactive),-0.6
COC(=O)c1c2oc(c1C(=O)OC)C(=O)N(C)Cc1cn(nn1)C[C@H](Cc1ccccc1)NC(=O)N[C@H](CO)CC2,-0.878 (inactive),-0.0954,0.965 (inactive),0.308 (inactive),-0.119 (inactive),0.728 (inactive),-0.638,0.0368 (inactive),0.338 (inactive),0.282
CCOC(=O)C[C@H]1[C@H](OC(=O)Cc2ccc3c(c2)OCO3)[C@@H](NC(=O)Cc2ccc(OC)cc2)c2cc(OCCCO)ccc2N1C(=O)c1ccc2ccccc2n1,2.96 (inactive),0.0889,3.63 (inactive),-0.486 (inactive),-1.03 (inactive),-1.01 (inactive),1.29,-1.03 (inactive),1.04 (inactive),1.05
CCCCCCc1nc(C2CC2)cc2c1[Si](C(C)C)(C(C)C)O[C@H]2c1ccccc1,-1.27 (inactive),-0.23,0.0479 (inactive),-0.0357 (inactive),0.453 (inactive),-0.11 (inactive),-0.653,-3.31 (inactive),-0.00134 (inactive),-1.77
COC(=O)[C@@]1(Cc2ccc(F)cc2)[C@H]2c3cc(C(=O)N(C)C)n(Cc4cc(F)cc5c4OCOC5)c3C[C@H]2CN1C(=O)c1ccccc1,-0.62 (inactive),0.487,5.56 (inactive),0.0161 (inactive),0.366 (inactive),-1.27 (inactive),1.16,-0.508 (inactive),0.966 (inactive),-3.94
COC(=O)c1nc2oc1CC[C@@H](CO)NC(=O)N(C)Cc1cnnn1C[C@H](Cc1ccccc1)NC2=O,2.17 (inactive),-0.101,1.23 (inactive),0.656 (inactive),1.2 (inactive),0.409 (inactive),0.688,-0.524 (inactive),1.35 (inactive),0.371
CCCCCCc1nc(C2CC2)cc2c1[Si](C(C)C)(C(C)C)OC2,-0.611 (inactive),-0.0559,0.834 (inactive),-0.225 (inactive),0.981 (inactive),-1.13 (inactive),0.259,-6.34 (inactive),-2.12 (inactive),-4.98
CCCCN1CC=CC23O[C@@H]4/C=C\CCC(C)OC(=O)C4[C@H]2C(=O)N(C(CO)C(C)C)[C@@H]3C1=O (stereo not given in full),-0.0695 (inactive),0.13,1.65 (inactive),-0.361 (inactive),0.826 (inactive),0.406 (inactive),1.81,1.4 (inactive),-0.506 (inactive),2.14
COc1ccc([Si](C)(C)[C@@H]2[C@@H](CC(=O)N3Cc4ccccc4C[C@H]3CO)O[C@]3(C(=O)N(C)c4ccccc43)[C@H]2C)cc1,-0.883 (inactive),0.503,11.8 (active),2.87 (inactive),0.368 (inactive),1.21 (inactive),0.884,-0.11 (inactive),0.00429 (inactive),-1.7
CC(C)C(=C=CC[C@H](O)c1ccc(OCCO)cc1)C[C@H](O)c1ccccn1,0.839 (inactive),-0.191,11.3 (active),2.04 (inactive),1.11 (inactive),0.945 (inactive),0.439,1.66 (inactive),0.926 (inactive),-1.03
COc1ccc(NC(=O)O[C@H]2[C@H](OC(=O)Nc3ccccc3)[C@@H](OC(=O)Nc3ccccc3)[C@@H](OC)O[C@@H]2CO)cc1,-0.302 (inactive),0.113,4.49 (inactive),0.463 (inactive),0.316 (inactive),0.373 (inactive),0.256,-7.53 (inactive),-0.713 (inactive),-2.43
CCCCO[C@H]1C[C@H]2C(I)=C[C@@H]1C(=O)[C@]21CO1,-1.55 (inactive),-0.369,-0.0445 (inactive),0.18 (inactive),-0.163 (inactive),-0.16 (inactive),-0.408,0.0778 (inactive),0.609 (inactive),-0.383
C=C(COC)/C(=C/C[C@H](OC(C)=O)c1ccc(OCCO)cc1)c1cc(C(=O)OC)ccc1OC,1.28 (inactive),0.188,24.8 (active),7.54 (inactive),2.08 (inactive),1.14 (inactive),0.497,1.6 (inactive),1.03 (inactive),-1.34
COC(=O)C1=CC(CCCO)=CC(C2CC2)N(C)C=C1C(=O)OC (stereo not given),1.22 (inactive),-0.35,0.731 (inactive),-0.59 (inactive),0.482 (inactive),-1.41 (inactive),1.83,-0.463 (inactive),-0.122 (inactive),0.663
COC(=O)[C@@]1(Cc2ccc(F)cc2)[C@H]2c3cc(C(=O)N4CCCC4)n(CCN4CNCC4=O)c3C[C@H]2CN1C(=O)c1ccccc1,-1.59 (inactive),0.497,1.85 (inactive),0.811 (inactive),2.24 (inactive),0.937 (inactive),1,0.821 (inactive),-0.489 (inactive),-5.26
C[N+](C)(C)CCCCCCNC(=O)[C@H]1C[C@H]2C(=O)NCC(=O)N2[C@H]1c1ccc(O)cc1,0.16 (inactive),-0.455,1.76 (inactive),0.682 (inactive),-1.2 (inactive),-0.0189 (inactive),-0.217,0.446 (inactive),0.256 (inactive),0.328
COC(=O)C(CC#Cc1ccc2c(c1)[C@]1(C(=O)N2)[C@H](c2ccccc2OCCO)N2[C@H](c3ccccc3)[C@H](c3ccccc3)OC(=O)[C@H]2[C@@H]1C(=O)NC[C@H](O)c1ccccc1)C(=O)OC,0.345 (inactive),0.964,2.45 (inactive),1.18 (inactive),0.984 (inactive),0.957 (inactive),1.54,1.63 (inactive),1.03 (inactive),1.34
O=C1c2ccccc2[C@](Cc2ccccc2I)(C(=O)NCC(F)(F)F)[C@H](c2ccc(CO)cc2)N1C1CCCCC1,1.25 (inactive),0.0686,7.04 (inactive),0.605 (inactive),2 (inactive),0.0361 (inactive),0.175,-2.92 (inactive),0.179 (inactive),1.69
COC(=O)[C@@]1(Cc2ccccc2)[C@H]2c3cc(C(=O)N(C)C)n(CCc4ccc(O)c(OC)c4)c3C[C@H]2CN1C(=O)c1ccccc1,-0.873 (inactive),1.11,0.318 (inactive),0.277 (inactive),-0.692 (inactive),0.667 (inactive),-0.565,0.0564 (inactive),-0.485 (inactive),-0.207
